Drawing on PubChem BioAssay AID430 (Sanford-Burnham Center for Chemical Genomics, 2006), this text covers cytotoxicity for 95 molecules.

SMILES strings stand for the structures. Among all 63,000 compounds or so, about 1,100 (1.7%) were called active. Rule as the data show it: active = cytotoxicity above about 50%; inactive = the rest. Many of the other results were omitted from the sample, so actives are more common in it than they were. Entries with a potency or affinity are not part of this list.

A short description of the experiment: cytotoxicity in HPDE-C7 cells, cell-based, fluorescence, HTS (AID 430).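 Also: cells exposed to compound for 48 hours before viability readout; 0% = vehicle and 100% = reference cytotoxic drug.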 Particulars: HPDE-C7 pancreatic duct cells viability, at 10 µM, active compounds read high.
For `O=C(Nc1nc2ccccc2n1CCOc1ccccc1)c1ccco1`, the cytotoxicity is -12.8% (inactive).
The figure for `CC(=O)Nc1nc(C)nc(-c2ccccc2)c1C(C)=O` is -1.8% (inactive).
Then `CCN(CC)S(=O)(=O)c1cccc(C(=O)N2CCCCC2)c1`, with 1.9% (inactive); and `Cc1ccc(C(=O)N2CCN(c3cccc(Cl)c3)CC2)cc1C`, with 36.8% (inactive).
The figure for `Cc1oc(C(=O)O)cc1CSc1nnc(-c2ccccc2)n1C` is -2.3% (inactive); for `CCCOc1ccccc1C1CC(=O)Nc2cc3c(cc21)OCCO3` (stereo not given) it is 63% (active); for `CCOc1ccccc1NC(=O)CN(c1ccc(C)cc1)S(=O)(=O)c1c(C)n[nH]c1C` it is 52.3% (active).
As for `N=c1n(CCN2CCCCC2)c2ccccc2n1CC(O)c1cccc(Br)c1` (stereo not given), the cytotoxicity is 44.6% (inactive).
Then `CCC(=O)N1c2ccccc2NC2=C(C(=O)CC(c3ccco3)C2)C1c1ccco1` (stereo not given), with -3.7% (inactive).
Then `CCn1c(C)c(C(C)=O)c(N2CCCCC2)nc1=S`, with -8.3% (inactive).
Then `O=C(NCCC1=CCCCC1)C1CCCN(S(=O)(=O)c2cnc[nH]2)C1` (stereo not given), with -2.1% (inactive).
On to `CCN(CC)S(=O)(=O)c1cccc(-c2nnc(SCC#N)n2Cc2ccccc2)c1`, for which the cytotoxicity is 3.5% (inactive).
Then `O=C(c1ccc(Cn2cc(Cl)cn2)o1)N1CCN(Cc2ccc3c(c2)OCO3)CC1`, with 12.9% (inactive).
Then `COc1ccc(N(CC(=O)N2CCc3ccccc3C2)S(=O)(=O)c2c(C)[nH]c(=O)[nH]c2=O)cc1`, with -21.6% (inactive).
Then `COc1ccc(C(C#N)Nc2ccccc2OC)cc1` (stereo not given), with -4.6% (inactive); and `COC(=O)COc1ccc(S(=O)(=O)Nc2cc(OC)ccc2OC)cc1`, with -2.9% (inactive); and `Fc1ccc(-c2nnc(-c3ccc(Cl)cc3Cl)o2)cc1`, with 1.1% (inactive).
As to `CCOC(=O)C1CCN(C(=O)CN(Cc2ccc(Cl)cc2)S(C)(=O)=O)CC1`, the cytotoxicity was -1% (inactive).
Then `Cc1cc(NC(=O)C(C)(C)C)no1`, with -22.1% (inactive).
Then `CC1(C)CC(=O)C2=C(C1)N(CCN1CCOCC1)C1=C(C(=O)CC(C)(C)C1)C2c1cccc(Cl)c1`, with 3.8% (inactive).
Turning to `O=C(CSc1nnc(-c2ccccc2Br)o1)N1CCN(C(=O)c2ccco2)CC1`, the cytotoxicity was -13.5% (inactive).
The figure for `CC(C)Nc1nc(-c2ccccc2)nc(-n2ccnc2)n1` is 58.3% (active); for `Cc1cc2n(n1)C(c1ccccc1)Nc1ccccc1-2` (stereo not given) it is -1.8% (inactive); for `Cc1ccc(C)c(CN2CCCNC2=O)c1` it is -5.7% (inactive).
As for `COc1ccccc1CC(NC(C)=O)C(=O)NC1CCN(c2nnnn2-c2ccccc2)CC1` (stereo not given), the cytotoxicity was -2.9% (inactive).
Then `CCOC(=O)C1C2C=CC3(CN(c4cccc(Cl)c4)C(=O)C13)O2` (stereo not given), with -0.8% (inactive); and `O=C(CSc1nnc(-c2cc3ccccc3cc2O)n1Cc1ccco1)c1ccc(F)cc1`, with -5.2% (inactive).
For `O=C(O)CCC(=O)c1ccc2c(c1)OCCO2`, the cytotoxicity was 0% (inactive).
Take `N#CCCCN1C(=O)C(O)(CC(=O)c2ccc3c(c2)OCCO3)c2ccccc21` (stereo not given): the cytotoxicity is -27.8% (inactive).
The figure for `Oc1ccccc1-c1cc(-c2ccccc2Cl)[nH]n1` is -4.7% (inactive).
The figure for `O=C(NC1CCCc2ccccc21)C1CCCO1` (stereo not given) is 2% (inactive).
Then `Cc1cc2n(n1)C(c1ccc(O)cc1)Nc1ccccc1-2` (stereo not given), with 7.9% (inactive); and `N#Cc1ccc(NC(=O)Nc2ccc(Cl)cc2)cc1`, with 57.7% (active); and `COc1ccc(-c2nnc(SCc3ncc(-c4ccccc4)o3)o2)cc1`, with -2.9% (inactive).
As to `O=C1NC2(CCCCC2)N=C1c1ccccc1`, the cytotoxicity was -3% (inactive).
Then `c1ccc(-c2oc3ncnc(NCCCN4CCOCC4)c3c2-c2ccccc2)cc1`, with 48.6% (inactive); and `S=C1SCN(CCN2CCOCC2)CN1Cc1ccccc1`, with 60.6% (active).
The figure for `Cc1oc(-c2ccc(Cl)cc2)nc1CN1CCC(C(=O)N2CCN(Cc3ccccc3)CC2)CC1` is 9.6% (inactive); for `COc1ccc2[nH]c(C(=O)O)c(CCC(=O)O)c2c1` it is 5.8% (inactive); for `COc1cccc(N2CCN(C3CC(=O)N(c4ccc(Cl)c(Cl)c4)C3=O)CC2)c1` (stereo not given) it is 1.1% (inactive).
`O=C(CSc1nnc(CNC(=O)c2ccccc2F)o1)Nc1ccc2c(c1)OCCO2`: the cytotoxicity is 1.1% (inactive).
The figure for `O=C(O)CSc1cccc2cccnc12` is -7.9% (inactive).
Then `O=C(c1ccco1)N1CCN(C(=O)N2c3ccccc3Sc3ccccc32)CC1`, with 73.2% (active); and `Cc1ccccc1NC(=O)c1ccc(F)c(S(=O)(=O)N2CCN(c3ccccn3)CC2)c1`, with -26.8% (inactive).
Regarding `Cc1ccc(CCNC(=O)c2nnn(-c3cc(C)cc(C)c3)c2N)cc1`, the cytotoxicity is 3.4% (inactive).
Then `CCn1c2c(c3cc(Cl)ccc31)CCCC2=O`, with -0.8% (inactive); and `Cc1cc(-c2cc(-c3ccc(Cl)cc3)nc(N)c2C#N)co1`, with 77.8% (active); and `CCN(CC)CCNC(=O)Cn1nc(Cc2ccccc2)c2ccccc2c1=O`, with -4.7% (inactive).
On to `c1ccc(-c2cc(-c3nc(-c4cccnc4)no3)c3ccccc3n2)cc1`, for which the cytotoxicity was -11.7% (inactive).
Then `c1ccc(-c2cnc(CSc3ncnc4sccc34)o2)cc1`, with -9% (inactive); and `COCCNC(=O)c1c(N)n(CCCn2ccnc2)c2nc3ccccc3nc12`, with 7% (inactive); and `CC(NC(=O)NCCCn1ccnc1)(C(F)(F)F)C(F)(F)F`, with 9.8% (inactive).
The figure for `COc1cc(C2C3=C(CC(c4ccco4)CC3=O)Nc3ccccc3N2C(C)=O)cc(OC)c1OC` (stereo not given) is -7.9% (inactive); for `COc1cccc(N2CCN(CC(=O)c3c[nH]c4ccc(OC)cc34)CC2C)c1` (stereo not given) it is 9.5% (inactive).
Then `O=C(c1cnn2c1NC(c1ccco1)CC2C(F)(F)F)N1CCN(c2cccc(Cl)c2)CC1` (stereo not given), with 50.2% (active); and `Cc1cc(C)n(-c2cccc3cccnc23)n1`, with -7% (inactive); and `COc1ccc(-c2nnc3ccc(SCC(=O)N4CCN(c5ccccc5)CC4)nn23)cc1`, with -6.6% (inactive).
Turning to `CC1(C)CC(=O)C2=C(C1)N(c1cccc(O)c1)C1=C(C2)C(=O)CC(C)(C)C1`, the cytotoxicity is 59.8% (active).
Then `CCOc1cc(C#N)c(NC(=O)c2ccnn2C)cc1OCC`, with 23.5% (inactive); and `CC(C)Oc1ccccc1C1CC(=O)Nc2cc3c(cc21)OCCO3` (stereo not given), with 56.4% (active); and `CCC1CCCCN1C(=O)CSc1nnc(-c2ccc(Cl)cc2)o1` (stereo not given), with 1.2% (inactive).
The figure for `Cc1cc(NC(=O)CCN2C(=O)c3ccccc3C2=O)no1` is -2.5% (inactive); for `CCc1nc(N2CCN(C(=O)c3ccco3)CC2)c2oc3ccccc3c2n1` it is 22.2% (inactive).
The figure for `O=C(Nc1nnc(-c2ccccc2)o1)Nc1ccccc1Cl` is 22.1% (inactive); for `CCOC(=O)Cn1c(=O)n(Cc2ccco2)c(=O)c2ccc(C(=O)NCCc3ccccc3)cc21` it is 7.2% (inactive).
Take `O=C(Nc1ccc(Cl)cn1)c1cccc(F)c1`: the cytotoxicity is 53.4% (active).
The figure for `O=C1COc2ccc3ccccc3c2CN1` is -6.8% (inactive); for `COc1ccccc1N1CCN(CC(=O)Nc2cc(C)nn2-c2nc(C)cc(C)n2)CC1` it is 52.4% (active); for `CCOc1ccccc1OCCCCN1CCCC1` it is 3% (inactive).
`CCCOc1ccc(C2c3c(oc4cc(C)c(C)cc4c3=O)C(=O)N2CCCN(C)C)cc1` (stereo not given): the cytotoxicity was -4.2% (inactive).
Then `COc1cccc(C2=CC(c3ccc(OC)c(OC)c3OC)n3nnnc3N2)c1` (stereo not given), with -3.9% (inactive); and `CCc1nnc(NC(=O)CSc2nnc(-c3ccccc3O)n2-c2ccc(C)cc2)s1`, with -7.9% (inactive).
`CCn1c(SCC(=O)c2cc(OC)ccc2OC)nnc1-c1ccncc1`: the cytotoxicity is 6.4% (inactive).
As to `CCN1CCN(CC(=O)Nc2ccccc2)C(=O)C1=O`, the cytotoxicity is -4.7% (inactive).
Then `CC(Sc1ccccc1)C(=O)Nc1ccc(S(=O)(=O)N2CCOCC2)cc1` (stereo not given), with -9.5% (inactive); and `CN(CC(=O)NCc1cccs1)S(=O)(=O)c1cccc2cccnc12`, with -9.8% (inactive).
Then `CCOC(=O)c1[nH]c(C)c(C(=O)Nc2ccc(Cl)cc2)c1C`, with -8.4% (inactive); and `Nc1nonc1-c1nc2ccccc2n1Cc1ccccc1`, with -38.3% (inactive); and `O=C(CN1CCN(C(=O)c2ccco2)CC1)Nc1ccc2c(c1)OCCO2`, with -13.8% (inactive).
For the molecule `CCOC(=O)N1CCN(C(=O)c2ccc3c(c2)sc2nc(-c4ccccc4)cn23)CC1`, the cytotoxicity was 2.8% (inactive).
Then `COc1ccccc1-c1cc(C(=O)NC(C)C)no1`, with -2.5% (inactive).
Then `COc1ccc(S(=O)(=O)n2nc(-c3cc(OC)c(OC)c(OC)c3)cc2N)cc1OC`, with -3.7% (inactive).
The figure for `CCOC(=O)c1sc(NC(=O)CSc2nnnn2-c2ccccc2)nc1C` is -4.9% (inactive); for `Cc1cc2c(c(=O)n1CCN(C)C)C(c1ccc(Br)cc1)C(C#N)=C(N)O2` (stereo not given) it is 73.4% (active).
For `Fc1ccccc1CSc1ncnc2c1oc1ccccc12`, the cytotoxicity is 5.1% (inactive).
The figure for `CCOC(=O)C1CCN(C(=O)CNS(=O)(=O)c2cccs2)CC1` is -14.6% (inactive).
Then `CCOC(=O)c1[nH]c(C)c(C(=O)N2CCN(C(=O)c3ccco3)CC2)c1C`, with -21.3% (inactive); and `Cc1ccc(S(=O)(=O)NCCCN2CCOCC2)cc1C`, with -25% (inactive); and `O=C(CC(SCCO)c1ccc2c(c1)OCO2)c1ccco1` (stereo not given), with 1.4% (inactive).
The figure for `COc1ccc(C(C)=O)c2c(O)cccc12` is 9.1% (inactive); for `O=C(N1CCN(c2ccccn2)CC1)N1c2ccccc2Sc2ccccc21` it is 66.7% (active).
Turning to `N#CCCn1cc(C(CC(=O)c2ccc(Br)cc2)C(=O)O)c2ccccc21` (stereo not given), the cytotoxicity is -21.4% (inactive).
The figure for `O=S(=O)(c1ccccc1)N1CCN(C2CCN(Cc3ccccc3)CC2)CC1` is 22.9% (inactive); for `CCOC(=O)CSc1nc2ccccc2c(=O)n1CCCCCC(=O)NCc1ccco1` it is -23.3% (inactive).
Then `COC(=O)c1[nH]c2ccccc2c1NC(=O)CN1CCN(c2cccc(Cl)c2)CC1`, with 0.5% (inactive).
